Neddyl block – inhibitors of cullin neddylation, primary screen, biochemical, TR-FRET, uHTS, NAE and Ubc12; AID 651699, 2012; inhibition, % at 25 µM; actives 0.58% (n = 360,000); NEDD8-conjugating enzyme Ubc12 (Homo sapiens) + NEDD8-activating enzyme E1 regulatory …; in the data active means inhibition above about 36%
GSIS activator – GLuc luminescence reporter in INS-1E cells, primary screen for activators of glucose-dependent secretion of insulin. actives 0.61% (n = 370,000). AID 743287, 2014. activation, % at 16.6 µM. INS-1E GLuc reporter insulin secretion, 2-3 h;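 active means lowest replicate activation of at least 40%, so every replicate reaches that level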;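 further: 0% = median of neutral control wells and 100% = median of IBMX positive control wells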
Vif inh – HIV Vif self-association inhibitors, primary screen, imaging, HEK293T, single point | HEK293T cells, Vif self-association by quenched fluorescence, 24 h | inhibition, % at 7.49 µM | actives 0.35% (n = 340,000) | AID 602346, 2012; in the data active means inhibition above about 50%, passing the limit was not always enough; inconclusive means no clear call, values can overlap the other calls; inactive means below about 31%
Bfl-1 A1 inh – caspase 3/7 activation in MEF A1-2A-BIM cells, primary screen, A1 inhibitor project, cell-based, luminescence, HTS; Caspase-Glo 3/7 luminescence, 3 h; percent of clofoctol response, vehicle zero; caspase activation, % (no concentration beside the values); actives 0.066% (n = 330,000); AID 2462, 2010;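 active means over half of replicate activation scores above 10%, or exactly half above 10 with the replicate mean above 10; inconclusive means replicate mean below 10 yet half the replicates above 10; inactive means over half of replicates below 10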
dFosB activator – activators of delta FosB homodimer, primary screen, biochemical, fluorescence polarization, TAMRA-CDK5 oligo, single point | actives 0.99% (n = 340,000) | activation, % at 25 µM | purified delta FosB; percent of positive-control signal above neutral wells | AID 493131, 2011;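 active means mean activation above about 17%, with every replicate also reaching it, limit read from the data, passing the limit was not always enough; inconclusive means only one of the two conditions met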
Starred values were filed as active, the others as inactive; ? = inconclusive; nt = no result given. Most compounds without a hit are left out; they make up all but 1.9% or so of the library.

SMILES	Neddyl block	GSIS activator	Vif inh	Bfl-1 A1 inh	dFosB activator
CCNC(=O)[C@H]1[C@H](CO)[C@H]2Cn3c(ccc(-c4cccnc4)c3=O)[C@H]2N1Cc1ccccc1	nt	15	nt	nt	nt
COc1ccc(OC)c(-c2nnc3n2N=C(c2ccc(OC)c(OC)c2)CS3)c1	-15	80*	nt	0	2
O=C(c1cccs1)c1coc2ccc(O)c(CN3CCOCC3)c12	-31	65*	-3	-1	-7
CC(O)CN(C)CC/C=C1/c2ccccc2CSc2ccccc21 (stereo unspecified)	2	-5	86*	0	-4
Cn1c(C(=O)N2CCN(c3ccc([N+](=O)[O-])cc3)CC2)cc2c(=O)[nH]c3ccccc3c21	-19	19	9	nt	23*
CC(=O)n1cc(/C=N/NC(=O)c2ccc(Cl)cc2)c2ccccc21	0	-14	-1	1	6
CCN(C(=O)CSc1nccc(=O)[nH]1)c1cccc2ccccc12	-17	9	0	0	0
CCCCc1c(Cc2cccc(F)c2)ncn1CCc1ccccc1OC	2	123*	nt	nt	nt
C[C@H](CO)N1C[C@H](C)[C@H](CN(C)Cc2ccccc2)Oc2ccc(NC(=O)Cn3cnnn3)cc2CC1=O	nt	2	nt	nt	nt
CN(C)C(=O)c1ccc(-c2ccc([C@H]3[C@@H](CO)N4C(=O)CN(C(=O)C5CCCC5)C[C@H]34)cc2)cc1	nt	9	nt	nt	nt
CC(C)(C)c1ccc2c(c1)OC(C(=O)N/N=C\c1ccncc1)CO2 (stereo unspecified)	-9	-16	-7	0	-5
CC(=O)N1[C@@H](CO)[C@@H](c2ccccc2)C12CN(C(=O)c1ccccn1)C2	nt	13	nt	nt	nt
CCOC(=O)C1=C(C)NC(=O)NC1c1ccoc1 (stereo unspecified)	2	nt	29	0	-6
COc1ccccc1/C=C1\SC(=S)N(CCC(=O)NNC(=O)c2ccccc2OC)C1=O	-19	4	1	2	4
Brc1ccc(C2Nc3cccc4cccc(c34)N2)s1	-36	0	-5	0	23*
O=[N+]([O-])c1ccc(-c2ccc(/C=N/Nc3nc(NCc4ccccc4)nc(N4CCOCC4)n3)o2)cc1	-2	-9	1	0	21*
C[C@H](CO)N1C[C@H](C)[C@@H](CN(C)CC2CCCCC2)Oc2ccc(NC(=O)Nc3cccc4ccccc34)cc2CC1=O	nt	-5	nt	nt	nt
COc1cc2nc(NC(=O)c3ccccc3)[nH]c(=O)c2cc1OC	6	nt	nt	1	-10
CC(C)C(NC(=O)c1ccccc1NC(=O)C(C)(C)C)C(=O)N1CCOCC1 (stereo unspecified)	11	19	69*	-1	-4
Cc1cccc(NC(=O)C2CCCN2C(=O)OCC(C)C)c1 (stereo unspecified)	11	nt	?	0	2
CCOC(=O)C1CCN(S(=O)(=O)c2cccc(-c3cn4cc(C)ccc4n3)c2)CC1	28	-33	64*	-1	-1
Cc1cc(C)cc(NC(=O)COC(=O)COc2ccc(N(C)S(=O)(=O)c3cccs3)cc2)c1	1	nt	50*	0	-10
Fc1ccc(-c2cc(C(F)(F)F)n3ncnc3n2)cc1	47*	18	1	0	-5
CCOC(=O)c1csc(-c2ccc3c(c2)CCO3)n1	-31	nt	1	2	-12
Nc1ccc(C(=O)OCCc2ccccc2)cc1	-5	2	-13	-4	-4
SMILES	Neddyl block	GSIS activator	Vif inh	Bfl-1 A1 inh	dFosB activator
C[C@@H]1COCn2nncc2CC[C@H](C)C(=O)N1	nt	7	nt	nt	nt
CC1CCN(Cc2c(C(=O)N/N=C/c3cc(Br)ccc3O)nnn2-c2nonc2N)CC1	-15	1	53*	0	134*
COc1ccc(C(=O)CSc2nnc(-c3cccs3)n2-c2ccccc2)cc1	-58	46*	4	-1	-2
COc1ccccc1S(=O)(=O)Nc1ccc2c(c1)OC[C@H](C)NC[C@@H](C)[C@@H](OC)CN(C)C2=O	nt	16	nt	nt	nt
CCN(C(=O)CSc1ncccn1)c1cccc2ccccc12	-12	48*	-2	0	-11
COc1ccc(C(=O)NC(=S)NNC(=O)c2ccccc2C)cc1	41*	nt	0	0	-14
OCCN1CCN(c2nc(NCc3ccco3)c3ccccc3n2)CC1	29	nt	-4	0	7
CCOC(=O)C1(C)CCCCN1C(=O)c1cccc(Cl)c1 (stereo unspecified)	8	96*	7	nt	nt
CC(C)NC(=O)N(C)C[C@@H]1Oc2ccc(N(S(C)(=O)=O)S(C)(=O)=O)cc2C(=O)N(C)C[C@@H]1C	nt	7	nt	nt	nt
CC(C)Nc1nc(NC(N)=S)nc(NC(C)C)n1	-2	82*	1	-1	1
Cc1cc(CCNC=O)c(C)c2c1oc1ccccc12	-6	57*	0	nt	-26
O=C(O)/C=C\c1cccc(-n2nnnc2SCc2ccccc2F)c1	-10	52*	-5	1	0
Cc1noc(C)c1NC(=O)Nc1ccc2c(c1)C(=O)N([C@@H](C)CO)C[C@H](C)[C@@H](CN(C)Cc1ccc(-c3ccccc3)cc1)O2	nt	19	nt	nt	nt
O=C(N/N=C/c1ccc(-c2cccc([N+](=O)[O-])c2)o1)c1ccc([N+](=O)[O-])cc1	-30	2	-5	0	-7
COc1ccc(NC(=O)Nc2ccc3c(c2)CC(=O)N([C@H](C)CO)C[C@H](C)[C@H](CN(C)S(=O)(=O)c2ccc(Cl)cc2)O3)cc1	nt	-9	nt	nt	nt
c1ccc2c(N3CCCCC3)nc(N3CCCC3)nc2c1	14	52*	-15	-1	-19
COc1cc(/C=C2/C(=N)N3C=CSC3=NC2=O)ccc1OCCCOc1cc(C)ccc1C	1	5	2	8.5*	-17
CN(C)CCOc1ccc(-c2c(-c3ccsc3)sc3ccccc23)cc1	-147	66*	-6	3	?
CCOC1=C2[C@H](c3ccc(C)cc3)N(S(=O)(=O)c3ccc(C)cc3)C[C@H]2n2c(=O)n(-c3ccccc3)c(=O)n2C1	0	52*	2	nt	nt
CC1CCN(c2ccc3c(c2)S(=O)(=O)c2cccc(C(=O)NC4CCCCC4)c2C3=O)CC1	-29	-1	51*	1	-3
O=C(Nc1ccc(F)cc1)N1CC(=O)N2[C@@H](CO)[C@@H](c3ccc(Br)cc3)[C@@H]2C1	nt	-12	nt	nt	nt
Cc1nc2ccc(C(=O)NCCc3c[nH]c4ccccc34)cn2c1N(C)C(=O)CCc1ccccc1	15	nt	54*	nt	nt

Compound activity deposited in PubChem by several laboratories.
